{"source": "PubChem BioAssay AID2156", "about": "(Johns Hopkins Ion Channel Center, 2009)", "note": "About 3,400 (1.1%) of roughly 310,000 compounds were called active. The entries come from a sample that favours actives as a whole. Unmarked numbers belong to inactive results.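 Rule for the calls: active = fluorescence ratio B-score at most minus 3 library SDs, with starting brightness B-score within 2 library SDs (cut at about -5.5 in these data); inactive = the rest, inconclusive results apart.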", "data": [{"molecular_target": "Potassium voltage-gated channel subfamily KQT member 2 (Rattus norvegicus) (UniProt O88943)", "sequence (O88943 whole entry, looked up)": "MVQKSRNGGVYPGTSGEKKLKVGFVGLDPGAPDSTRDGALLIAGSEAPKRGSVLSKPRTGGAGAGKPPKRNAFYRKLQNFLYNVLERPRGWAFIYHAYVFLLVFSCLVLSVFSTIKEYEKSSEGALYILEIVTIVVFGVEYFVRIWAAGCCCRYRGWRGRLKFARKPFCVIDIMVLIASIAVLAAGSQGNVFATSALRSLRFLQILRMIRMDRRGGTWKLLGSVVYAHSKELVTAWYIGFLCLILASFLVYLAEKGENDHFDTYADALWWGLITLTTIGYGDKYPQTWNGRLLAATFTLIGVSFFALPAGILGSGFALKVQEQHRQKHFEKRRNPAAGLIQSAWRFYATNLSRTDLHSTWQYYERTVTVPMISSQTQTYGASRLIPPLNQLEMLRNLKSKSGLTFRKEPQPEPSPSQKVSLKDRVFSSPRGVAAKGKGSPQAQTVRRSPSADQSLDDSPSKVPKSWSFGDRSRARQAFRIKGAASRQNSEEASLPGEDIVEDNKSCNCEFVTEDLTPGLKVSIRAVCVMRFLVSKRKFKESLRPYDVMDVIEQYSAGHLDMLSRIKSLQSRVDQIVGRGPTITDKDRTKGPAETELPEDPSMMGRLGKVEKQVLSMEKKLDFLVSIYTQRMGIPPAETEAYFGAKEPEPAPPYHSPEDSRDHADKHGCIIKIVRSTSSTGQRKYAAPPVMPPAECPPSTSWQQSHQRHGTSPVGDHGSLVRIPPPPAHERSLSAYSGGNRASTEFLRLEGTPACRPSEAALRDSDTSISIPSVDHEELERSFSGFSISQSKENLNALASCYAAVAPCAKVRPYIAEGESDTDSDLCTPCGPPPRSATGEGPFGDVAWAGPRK", "test": "KCNQ2 channel blockers in CHO-K1 cells – cell-based, FluxOR thallium flux, B-score, primary screen (AID 2156)", "settings": "20 min, at 10 µM; stronger effect = lower value", "values": [{"smiles": "CC(=O)N1CCN(C(=O)c2cc(-c3ccc(Cl)s3)nc3ccccc23)CC1", "B-score": "inactive"}, {"smiles": "CN(Cc1ccccc1F)C(=O)C(Cc1ccccc1)NC(=O)c1ccccc1", "note": "(configuration not stated)", "B-score": "-7.91 (active)"}, {"smiles": "CC1=C(C(=O)Nc2ccccc2)C(c2ccco2)C(C#N)=C(SCC(N)=O)N1", "note": "(configuration not stated)", "B-score": "inactive"}, {"smiles": "COc1ccc(Cl)cc1NS(=O)(=O)c1cccc(C(=O)NC2CCC(O)CC2)c1", "note": "(configuration not stated)", "B-score": "inactive"}, {"smiles": "Cc1cc(Cl)c2oc(C(=O)N(C)C(C)c3ccccn3)c(C)c2c1", "note": "(configuration not stated)", "B-score": "-5.81 (active)"}, {"smiles": "COc1ccc(C)cc1NC(=O)C(Sc1ccccc1)c1ccccc1", "note": "(configuration not stated)", "B-score": -2.05}, {"smiles": "Cc1cc(C(=O)NNC(=O)c2cccc(S(=O)(=O)N3CCOCC3)c2)c2ccccc2n1", "B-score": -0.22}, {"smiles": "COc1cc(/C=C/C(=O)N2c3ccccc3Sc3ccc(C(F)(F)F)cc32)cc(OC)c1OC", "B-score": "-7.31 (active)"}, {"smiles": "COc1ccccc1NS(=O)(=O)c1ccc(C(=O)N2CCN(c3ccccc3O)CC2)cc1", "B-score": "inactive"}, {"smiles": "CS(=O)(=O)n1nc(-c2ccccc2)nc1NCc1ccco1", "B-score": -0.02}, {"smiles": "COc1ccccc1CNC(=O)CSc1nc(=O)n(Cc2ccncc2)c2c1CCC2", "B-score": -0.12}, {"smiles": "O=C(N/N=C/c1cc(Cl)cc([N+](=O)[O-])c1O)C(O)(c1ccccc1)c1ccccc1", "B-score": -0.18}, {"smiles": "Cc1ccc(NC(=O)C2CCCN2C(=O)OCc2ccccc2)cc1C", "note": "(configuration not stated)", "B-score": "inactive"}, {"smiles": "O=C(Cc1ccc(S(=O)(=O)N2CCOCC2)s1)N1CCN(c2ccc(C(F)(F)F)cc2[N+](=O)[O-])CC1", "B-score": "inactive"}, {"smiles": "Cc1cc(OCC(=O)Nc2c(C)n(C)n(-c3ccccc3)c2=O)ccc1[N+](=O)[O-]", "B-score": -0.54}, {"smiles": "O=C1N[C@@H](Cc2ccccc2)C(=O)N2[C@H]1C[C@]1(Br)c3ccccc3N(S(=O)(=O)c3ccccc3)[C@H]21", "B-score": "inactive"}, {"smiles": "Cc1ccc(S(=O)(=O)N(C)c2ccc(OCC(=O)OCC(=O)N(CC#N)c3ccccc3)cc2)cc1", "B-score": "inactive"}, {"smiles": "CC(=O)Nc1ccc(NC(=O)CSC2=NS(=O)(=O)c3ccccc3N2)cc1", "B-score": "inactive"}, {"smiles": "CCOc1cc(N2CCOCC2)c(OCC)cc1NC(=O)COc1cccc2cccnc12", "B-score": -3.14}, {"smiles": "O=C(CSC1=NS(=O)(=O)c2cc(F)ccc2N1)Nc1ccccc1F", "B-score": "inactive"}, {"smiles": "CCOc1ccc(N(CC(=O)NCC2CCCO2)S(=O)(=O)c2ccc(C)cc2)cc1", "note": "(configuration not stated)", "B-score": -0.74}, {"smiles": "CC(C)n1c(COc2ccccc2)nc2ccccc21", "B-score": -0.24}, {"smiles": "CC(C)(C)n1nnnc1C(c1cccs1)N(Cc1cccnc1)CC1CCCO1", "note": "(configuration not stated)", "B-score": -0.68}, {"smiles": "CCCCn1c(N)c(N(CCOC)C(=O)c2cccc(S(=O)(=O)N(C)c3ccccc3)c2)c(=O)[nH]c1=O", "B-score": -0.06}, {"smiles": "CC(OC(=O)C1CC(=O)N(Cc2ccccc2)C1)C(=O)Nc1ccccc1[N+](=O)[O-]", "note": "(configuration not stated)", "B-score": "inactive"}, {"smiles": "COc1ccc(-c2cc(C(=O)Nc3ccccc3O)c3ccccc3n2)cc1", "B-score": -1.2}, {"smiles": "O=C(CNCCC1=CCCCC1)Nc1ccccc1N1CCCCCC1", "B-score": "-8.12 (active)"}, {"smiles": "CCOc1ccc(CN(Cc2ccco2)C(c2cccs2)c2nnnn2C(C)(C)C)cc1", "note": "(configuration not stated)", "B-score": "-6.35 (active)"}, {"smiles": "O=C(Nc1cccc(F)c1)NC1CCCCCCC1", "B-score": -1.17}, {"smiles": "COc1ccc(C2=NOC(Cn3nc(C(=O)NCc4ccc5c(c4)OCO5)cc3-c3ccccc3)C2)cc1", "note": "(configuration not stated)", "B-score": -2.37}, {"smiles": "CCOC(=O)c1c(NC(=O)CSc2cn(CC)c3ccccc23)sc2c1CCC2", "B-score": "-7.2 (active)"}, {"smiles": "CCOc1cc(C(C(=O)NCC2CCCO2)N(C(=O)Cn2nnc3ccccc32)c2cccc(OC)c2)ccc1O", "note": "(configuration not stated)", "B-score": "inactive"}, {"smiles": "COc1ccc(Cl)cc1NC(=O)CN(C)C(=O)c1cc2ccccc2cc1OC", "B-score": -1.83}, {"smiles": "Cc1cc(OCC(=O)N(C)c2c(N)n(Cc3ccccc3)c(=O)[nH]c2=O)c(C(C)C)cc1Cl", "B-score": -0.02}, {"smiles": "O=C(CSc1nc(=O)n2ccccc2n1)Nc1ccc2c(c1)OCCO2", "B-score": -1.2}, {"smiles": "COC(=O)c1ccc(C(NC(=O)OCc2ccccc2)/C(F)=C/[C@@H](C)C(=O)O)cc1", "note": "(some centres not stated)", "B-score": -1.01}, {"smiles": "CCN(CC(=O)Nc1cc(Cl)ccc1C)C(=O)CN1C(=O)NC2(CCCC2)C1=O", "B-score": -0.62}, {"smiles": "CCOc1cc(-c2nc3cc(C)ccn3c2NCC2CCCO2)ccc1O", "note": "(configuration not stated)", "B-score": "-5.56 (active)"}, {"smiles": "CCOc1ccc(S(=O)(=O)NCCC(=O)NCC(C)(C)N2CCOCC2)cc1", "B-score": "inactive"}, {"smiles": "Cc1cc2oc3ccc(NCCC4CCCN4C)cc3c(=O)c2cc1C", "note": "(configuration not stated)", "B-score": "-6.02 (active)"}, {"smiles": "COc1ccc(C(CNC(=O)c2cccc(S(=O)(=O)Nc3ccccc3Cl)c2)N2CCOCC2)cc1", "note": "(configuration not stated)", "B-score": "inactive"}, {"smiles": "O=C(CCN1C(=O)C2CCCCC2C1=O)Nc1ccc(OC(F)F)cc1", "note": "(configuration not stated)", "B-score": -1.21}, {"smiles": "COc1ccccc1NC(=O)[C@H](COCc1ccccc1)NC(=O)OC(C)(C)C", "B-score": "-6.32 (active)"}, {"smiles": "COCCN1C(=O)c2oc3c(C)cc(C)cc3c(=O)c2C1c1cccc(O)c1", "note": "(configuration not stated)", "B-score": "-6.4 (active)"}, {"smiles": "CCOC(=O)c1c(NC(=S)NC)sc2c1CCCC2", "B-score": "inactive"}, {"smiles": "CCOC(=O)c1c(C)[nH]c(C(=O)OCC(=O)c2ccc(OC)cc2OC)c1C", "B-score": -0.07}, {"smiles": "CCCn1c(C)cc(/C=C(\\C#N)C(=O)OCC(=O)N(C)c2c(N)n(Cc3ccccc3)c(=O)[nH]c2=O)c1C", "B-score": -0.77}, {"smiles": "O=C(Nc1ccccc1Cl)/C(Cl)=C(\\Cl)S(=O)c1ccccc1", "note": "(configuration not stated)", "B-score": "-9.85 (active)"}, {"smiles": "Cc1ccc(C)c(OCCC(=O)OCC(=O)NC(=O)NCc2ccccc2)c1", "B-score": "inactive"}, {"smiles": "Cc1cc(NC(=O)CSc2nc3cc(Cl)ccc3c(=O)n2Cc2ccco2)no1", "B-score": "inactive"}, {"smiles": "COc1ccccc1C(=O)NC(CCSC)C(=O)NNC(=O)c1ccccc1C", "note": "(configuration not stated)", "B-score": "inactive"}, {"smiles": "O=C(Nc1ccc(OC(F)(F)F)cc1)c1ccc2c(c1)no[n+]2[O-]", "B-score": "inactive"}, {"smiles": "CCCc1cc(=O)[nH]c2nnc(SCC(=O)Nc3nnc(SCC)s3)n12", "B-score": "inactive"}, {"smiles": "O=C(Nc1nc(-c2ccco2)c(-c2ccco2)s1)c1ccco1", "B-score": -3.35}, {"smiles": "CCOc1ccc(NS(=O)(=O)c2ccc(C(=O)NCC(c3ccccc3OC)N3CCCC3)cc2)cc1", "note": "(configuration not stated)", "B-score": -1.58}, {"smiles": "Cc1cc(NC(=O)C(C)N2C(=O)c3ccccc3S2(=O)=O)no1", "note": "(configuration not stated)", "B-score": -0.8}, {"smiles": "Cc1ccc(-c2nn(-c3ccccc3)cc2CN(Cc2ccccc2)C(=O)CCC(=O)O)o1", "B-score": "inactive"}]}]}
